This note sets out measurements from PMC4336329 (PLoS ONE, 2015).

Screen size: about 310,000 compounds; about 14,000 (4.5%) showed an effect of 50% or more. The effect is printed as a negative number. The full list was thinned out, with strong results kept by preference. *1 amine or outer side, *2 acyl side, *3 side chain or, on linkers, in order; H or OH if unused. Where a SMILES comes first, the peptide text is derived from it. Bridges are numbered along the chain shown (N, C = ends). [ ]: non-standard residue; d: D form. ξ: configuration not given here. hSer(Ph(2-I,4-NO2,6-CO)) = O=C([C@H](CCOc1c(I)cc([N+](=O)[O-])cc1C(=O)[*:3])N[*:1])[*:2]; ξD = NC(CC(=O)O)C(=O)O
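Further: peak tail current of the secondary pulse compared with the same well before compound.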

The target in the experiment is human ether-à-go-go-related gene (hERG) potassium channel (human, UniProt Q12809). Nature of the experiment: primary screen, population patch clamp on CHO cells stably expressing hERG; higher = less effect of the substance.
Sequence of human ether-à-go-go-related gene (hERG) potassium channel (Q12809 whole entry, looked up): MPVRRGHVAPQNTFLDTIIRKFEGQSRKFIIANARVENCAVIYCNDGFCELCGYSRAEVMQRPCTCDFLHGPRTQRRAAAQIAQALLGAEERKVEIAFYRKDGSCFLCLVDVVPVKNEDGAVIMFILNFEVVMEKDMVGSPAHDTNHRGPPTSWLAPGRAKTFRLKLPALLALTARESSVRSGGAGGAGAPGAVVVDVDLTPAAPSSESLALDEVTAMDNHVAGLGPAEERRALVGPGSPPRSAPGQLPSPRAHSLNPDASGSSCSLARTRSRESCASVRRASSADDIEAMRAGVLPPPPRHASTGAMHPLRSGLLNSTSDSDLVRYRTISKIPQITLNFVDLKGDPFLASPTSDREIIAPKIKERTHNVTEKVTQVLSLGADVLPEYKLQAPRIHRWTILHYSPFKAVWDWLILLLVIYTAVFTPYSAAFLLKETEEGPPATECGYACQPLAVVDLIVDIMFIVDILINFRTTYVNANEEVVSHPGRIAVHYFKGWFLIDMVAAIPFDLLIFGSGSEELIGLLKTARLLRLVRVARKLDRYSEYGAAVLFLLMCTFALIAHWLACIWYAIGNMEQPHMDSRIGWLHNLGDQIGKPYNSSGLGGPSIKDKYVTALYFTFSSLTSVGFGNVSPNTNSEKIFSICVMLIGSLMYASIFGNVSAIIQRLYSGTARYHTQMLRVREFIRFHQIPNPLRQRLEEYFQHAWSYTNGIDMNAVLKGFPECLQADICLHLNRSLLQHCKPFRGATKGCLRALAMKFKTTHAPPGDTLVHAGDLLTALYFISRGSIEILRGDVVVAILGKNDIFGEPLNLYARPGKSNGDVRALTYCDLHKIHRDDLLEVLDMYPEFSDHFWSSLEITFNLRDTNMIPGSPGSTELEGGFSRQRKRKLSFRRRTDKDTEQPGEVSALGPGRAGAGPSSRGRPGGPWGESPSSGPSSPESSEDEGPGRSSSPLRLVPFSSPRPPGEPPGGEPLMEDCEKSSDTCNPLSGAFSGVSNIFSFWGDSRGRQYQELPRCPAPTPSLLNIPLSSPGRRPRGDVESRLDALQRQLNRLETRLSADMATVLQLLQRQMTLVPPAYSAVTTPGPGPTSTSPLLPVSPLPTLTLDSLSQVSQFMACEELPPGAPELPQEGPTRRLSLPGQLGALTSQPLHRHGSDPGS
As to `O=C(CN1CCN(c2ccc(O)cc2)CC1)Nc1ccc2c(c1)OCCO2`, the “hERG current change (%, negative = inhibition) at 10uM” value is listed as 2.24%. In the case of `O=C(CN(c1ccc(F)cc1)S(=O)(=O)c1ccc2c(c1)OCCO2)Nc1ccc2c(c1)OCO2` it was 14.4%; in that of `O=c1cc([O-])n(Cc2ccc(F)cc2)c(=O)[nH]1.[NH4+]`, 21.7%; in that of `CCC(NC(=O)C1CCC1)c1ccccc1` (stereo not shown), 12.6%. With `O=C(CN1C(=O)c2ccccc2S1(=O)=O)NCCSCc1c(F)cccc1Cl`, the “hERG current change (%, negative = inhibition) at 10uM” value amounted to -29.7%. In the case of `C[C@H](NC(=O)c1cc2c(cn1)[nH]c1ccccc12)C(=O)O` it was 18.4%; in that of `C=CCNc1nc(Nc2ccc([N+](=O)[O-])cc2)nc(OC)n1`, -14.1%; in that of `Cc1ccc(Cl)cc1NC(=O)c1cc(NC(=O)C2CCCCC2C(=O)O)ccc1N1CCOCC1` (stereo not shown), -6.57%. In the case of `CN1CCN(CCn2c(=S)[nH]c3ccccc3c2=O)CC1` it was 6.07%; in that of `O=C(Nc1ccccc1Cl)N1CCN(c2ccc3nncn3n2)CC1`, -23.2%. In the case of `CCn1c(C(=O)NCc2cccnc2)cc2sc(Cl)cc21` it was -57.2%.

Take `COc1ccc(CC(=O)N2CCC(Nc3nc4ccccc4n3Cc3ccc(F)cc3)CC2)cc1`: the “hERG current change (%, negative = inhibition) at 10uM” value was -71.7%. On to `CCN1CCN(Cc2oc(CO)cc(=O)c2O)CC1`, for which the “hERG current change (%, negative = inhibition) at 10uM” value was determined as -4.6%.

Turning to `CCOc1c(Cl)cc(C(=O)NCCN2CCCCC2)cc1Cl`, the “hERG current change (%, negative = inhibition) at 10uM” value is -58.6%. In the case of `CSc1ccccc1NC(=O)COc1ccc(Cl)cc1` it was -17.5%; in that of `CC(=O)OC(C)C(=O)NS(=O)(=O)c1ccc(C)cc1` (stereo not shown), 12.3%. As to `CCOc1ccccc1NC(=O)N1CCC(c2nc3ccccc3[nH]2)CC1`, the “hERG current change (%, negative = inhibition) at 10uM” value is -23.6%. In the case of `C[C@@H]1NC(=O)[C@H](CC(N)=O)NC(=O)c2cc([N+](=O)[O-])cc(I)c2OCC[C@@H](C(=O)NC(CC(=O)O)C(N)=O)NC1=O` (stereo partly shown) (NA[hSer(Ph(2-I,4-NO2,6-CO))][ξD]-NH2; lactam N-3) it was 6.03%.

`CCOC(=O)c1sc2c(c1C)c(=O)n(Cc1ccccc1)c(=O)n2CCN(C)C`: the “hERG current change (%, negative = inhibition) at 10uM” value is -58.9%. In the case of `CN1CCN(c2c(F)cc([N+](=O)[O-])c(N)c2Br)CC1` it was -45.3%. The same measure for `O=C(COc1ccccc1Cl)Nc1ccc2c(c1)OCO2`: 11.1%; for `COc1ccccc1OC(=O)c1ccc2nsnc2c1`: 8.28%. In the case of `CCN(CC)CCCN(C(=O)c1ccccc1F)c1nc(-c2ccc(OC)cc2)cs1` it was -71.4%; in that of `CC1CCCCN1CCNC(=O)C1CC(=O)N(c2ccc(F)c(Cl)c2)C1` (stereo not shown), -56.9%.

Take `Cc1nc2ccccc2c(=O)n1-c1cccc(NS(=O)(=O)c2ccccc2)c1`: the “hERG current change (%, negative = inhibition) at 10uM” value stood at -20.9%. The same measure for `C=CCN1C(=O)C(CC(=O)NCC)SC1=Nc1cc(Cl)ccc1Cl` (stereo not shown): -2.76%. In the case of `c1ccc2c(c1)nnn2-c1ncnc2sc3c(c12)CCCC3` it was -12.2%; in that of `Oc1cccc(C2c3[nH]c4ccccc4c3CCN2Cc2ccoc2)c1` (stereo not shown), -29.6%; in that of `Oc1ccccc1N1CCN(c2nc(-c3cccs3)nc3ccccc23)CC1`, 5.52%.

With `CC(Nc1nc(-c2ccccc2F)nc2ccccc12)c1ccccc1` (stereo not shown), the “hERG current change (%, negative = inhibition) at 10uM” value was -3.87%. `Cc1ccc(-c2nnc3sc(-c4ccncc4)nn23)cc1`: the “hERG current change (%, negative = inhibition) at 10uM” value is given as -41.4%. In the case of `O=C(Nc1ccc(S(=O)(=O)N2CCCCC2)cc1)C1CCN(C(=O)c2ccc(F)cc2)CC1` it was -33.7%. The same measure for `COCCN1CC(CNC(=O)c2cc(COc3ccc(C)c(C)c3)on2)CC1=O` (stereo not shown): -20.8%; for `CC(=O)c1ccc(OCC(O)CN2CC(C)OC(C)C2)cc1.Cl` (stereo not shown): 8.19%; for `OCCCc1nc2ccccc2n1Cc1ccccc1`: 7.46%.

With `Cc1ccc(C(=O)c2c3ccc([N+](=O)[O-])cc3[n+]([O-])n2CCC[NH3+])cc1.O=C([O-])C(F)(F)F`, the “hERG current change (%, negative = inhibition) at 10uM” value is listed as -65.4%. As to `O=C(NC(=S)NCCCN1CCOCC1)c1ccc(Br)cc1`, the “hERG current change (%, negative = inhibition) at 10uM” value is reported as -42.9%.

Turning to `CC(=O)NC1(c2cccc(F)c2)CCN(C(=O)Nc2ccc(C#N)cc2)CC1`, the “hERG current change (%, negative = inhibition) at 10uM” value is recorded as -13.8%. The same measure for `Fc1ccccc1N1CCN(c2nc(-c3cccs3)nc3ccccc23)CC1`: 8.57%. In the case of `CCN(CC)CCn1c(NCc2ccccn2)nc2ccccc21.Cl` it was -34.4%; in that of `Cc1c(CN2CCC(CO)(CCOc3ccccc3)CC2)c(=O)n(-c2ccccc2)n1C`, -5.7%.

For the molecule `Cc1ccc(OCCCC(=O)Nc2ccc(Br)cc2)cc1`, the “hERG current change (%, negative = inhibition) at 10uM” value is recorded as 17.2%. In the case of `O=C(CSCC(=O)N1CCOCC1)Nc1nc(-c2ccccc2)cs1` it was -14.8%. In the case of `Fc1cccc(Cl)c1CSc1ccc2nnc(-c3ccccn3)n2n1` it was -13.5%; in that of `O=C(CSc1ccc(-c2ccco2)nn1)Nc1ccc(F)cc1F`, -65.8%; in that of `O=S(=O)(c1ccccc1)N1CCN=C1SCc1cccnc1`, -12.1%.
